Activity calls are given as the source filed them. Unless noted, the rule behind the calls is not given here.
Legend:
[1] = liver-stage malaria parasite load reduction – cell-based, known kinase inhibitor set, luminescence, hepatoma host viability (AID 624392); conditions: Plasmodium liver stage in hepatoma cells, luciferase luminescence, concentration not given here; liver cell % of control: measured here: host liver cell viability; parasite % of control: stronger effect = lower value;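 note: infected cells incubated roughly two days before readout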
[2] = altered dexamethasone sensitivity, NF-kB reporter, cell-based, luciferase, IL-1B stimulus (AID 624486); conditions: IL-1B + dexamethasone, luminescence; percent of negative control (+Dex): actives lie on both sides, concentration not given here; z-score: measured here: IL-1B alone, no Dex;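 for percent of negative control (+Dex): 100% = mean signal of vehicle control wells on the plate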
[3] = C. elegans survival during P. aeruginosa infection – whole organism (AID 651566);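 note: tested at 14 µM; sign flipped so higher z means a lower ratio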; conditions: C. elegans killed by P. aeruginosa, survival ratio
[4] = pro-inflammatory signaling induction in mouse macrophages – cell-based, murine, luminescence (AID 652131); conditions: murine macrophage pro-inflammatory reporter, stronger effect = higher value
[5] = target: Cellular tumor antigen p53 (Homo sapiens) (UniProt P04637); assay: GFP-p53 level modulators in HPV16+ cells – imaging, known kinase inhibitor set, EGFP/DsRed ratio (AID 1053116); conditions: GFP-p53 stability, stronger effect = higher value; EGFP object count: measured here: GFP-p53 positive objects count;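 note: cells exposed to compounds for 24 h at 37 °C before reading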
Chain of Cellular tumor antigen p53 (Homo sapiens) (P04637 whole entry, looked up): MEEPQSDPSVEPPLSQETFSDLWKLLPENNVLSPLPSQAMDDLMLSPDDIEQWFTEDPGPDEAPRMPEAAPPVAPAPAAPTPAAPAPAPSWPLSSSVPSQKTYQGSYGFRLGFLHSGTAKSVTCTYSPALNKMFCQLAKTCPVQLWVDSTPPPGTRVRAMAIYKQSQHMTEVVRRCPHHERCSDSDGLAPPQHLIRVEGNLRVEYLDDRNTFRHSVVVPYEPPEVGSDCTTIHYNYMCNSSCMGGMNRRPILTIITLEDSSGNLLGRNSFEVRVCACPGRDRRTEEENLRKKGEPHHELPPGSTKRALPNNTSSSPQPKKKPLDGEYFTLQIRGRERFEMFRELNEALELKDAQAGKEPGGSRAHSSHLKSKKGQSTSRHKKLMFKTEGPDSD

[6] = inducers of IRF3 signaling, differentiated THP-1 – cell-based, PMA-stimulated THP-1, luminescence (AID 1053176); conditions: PMA-differentiated THP-1, IRF3 reporter luminescence; stronger effect = higher value
[7] = MELAS cybrid and Rieske KO viability enhancers – cell-based, MELAS cybrids, Rieske KO mouse fibroblasts, CellTiter-Glo, primary screen (AID 1508586;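 active = mean z-score across replicates of 1.96 or higher in either the MELAS or the Rieske mutant cell line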;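 note: z relative to plate mean and SD of compound and empty wells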); conditions: low glucose
[8] = MELAS cybrid survival, CellTiter-Glo 48 h, stronger effect = higher value
[9] = Rieske KO mouse fibroblast survival, CellTiter-Glo 72 h

SMILES | liver cell % of control [1] | parasite % of control [1] | percent of negative control (+Dex) [2] | z-score [2] | z-score [3] | z-score [4] | EGFP object count [5] | EGFP/DsRed ratio [5] | fraction signal [6] | z-score [7, 8] | z-score [7, 9]
O=C1Nc2ccc(I)cc2/C1=C\c1cc(Br)c(O)c(Br)c1 | 86.2% | 77.5% (inactive) | 92% (inactive) | -0.355 | 1.3 (inactive) | 0.587 (inactive) | 1 | 0.0402 (inactive) | -0.0105 (inactive) | 0.405 (inactive) | -0.253
COc1cccc(-n2ncc3c(N/N=C/c4ccncc4)ncnc32)c1 | 106% | 21.2% (inactive) | 156% (active) | 0.175 | 0.485 (inactive) | 0.337 (inactive) | 14 | 0.38 (inactive) | 0.0245 (inactive) | -0.213 (inactive) | 0.531
CCNC(=O)O[C@H]1CN[C@H](C#Cc2cc3ncnc(Nc4ccc(OCc5cccc(F)c5)c(Cl)c4)c3s2)C1 | 105% | 113% (inactive) | 82.5% (inactive) | -0.355 | 1.02 (inactive) | -0.875 (inactive) | 5.5 | 0.233 (inactive) | -0.003 (inactive) | 0.000408 (inactive) | -0.264
Oc1cccc(-c2nc(-c3ccccc3)[nH]c2-c2ccncc2)c1 | 111% | 13.2% (active) | 124% (inactive) | 1.75 | 0.81 (inactive) | 1.63 (inactive) | 2.5 | 0.0183 (inactive) | 0.0025 (inactive) | -0.947 (inactive) | -0.653
CN1CCN(CCCNc2nc3ccc(Oc4ccc(NC(=O)Nc5cc(C(F)(F)F)ccc5F)cc4)cc3[nH]2)CC1 | 95.2% | 94.4% (inactive) | 97.5% (inactive) | 0.025 | -0.94 (inactive) | 1.21 (inactive) | 3.5 | 0.103 (inactive) | -0.0045 (inactive) | -0.0444 (inactive) | -0.286
Nc1ncnc2occ(-c3ccc(NC(=O)Nc4cccc(C(F)(F)F)c4)cc3)c12 | 49.9% | 10.9% (inactive) | 66.5% (active) | -3 | -0.335 (inactive) | -1.22 (inactive) | 3.5 | 0.146 (inactive) | -0.016 (inactive) | -0.197 (inactive) | -0.452
COc1cccc(-n2ncc3c(N/N=C/c4ccc(C(=O)NCCN(C)C)cc4)ncnc32)c1 | 77.1% | 68.4% (inactive) | 104% (inactive) | 0.67 | -0.295 (inactive) | 0.961 (inactive) | 7 | 0.117 (inactive) | -0.0045 (inactive) | -0.557 (inactive) | 0.745
CCn1c(-c2nonc2N)nc2cncc(C(=O)N3CCNCC3)c21 | 101% | 140% (inactive) | 111% (inactive) | 0.555 | -0.355 (inactive) | 0.864 (inactive) | 8 | 0.129 (inactive) | -0.005 (inactive) | -0.623 (inactive) | 0.0786
O=C1Nc2ccc(-c3cccnc3)cc2/C1=C\c1cc(Br)c(O)c(Br)c1 | 174% | 13.3% (inactive) | 102% (inactive) | -0.125 | 0.98 (inactive) | 0.575 (inactive) | 1.5 | 0.0182 (inactive) | -0.0065 (inactive) | -0.192 (inactive) | -0.185
CN(C)CCOc1ccc(-c2cc(-c3ccc4c(c3)CC/C4=N/O)c(-c3ccncc3)o2)cc1 | 77.4% | 441% (inactive) | 130% (inactive) | 0.59 | 0.205 (inactive) | -0.386 (inactive) | 48 | 1.74 (active) | 0.045 (inactive) | 0.463 (inactive) | -0.429
CC(C)=Cc1cccc2[nH]c(O)c(N=Nc3ccc(S(N)(=O)=O)cc3)c12 | 77.9% | 247% (inactive) | 109% (inactive) | 1.89 | -0.155 (inactive) | 0.183 (inactive) | 21.5 | 0.593 (inactive) | 0 (inactive) | 0.633 (inactive) | 0.0676
CCc1cccc(CC)c1/C=C/c1cncc(C(=O)NC)c1 | 170% | 99.3% (inactive) | 81% (inactive) | -0.295 | -0.265 (inactive) | 0.127 (inactive) | 4.5 | 0.156 (inactive) | -0.0125 (inactive) | 1.32 (inactive) | -0.269
CCS(=O)(=O)c1ccc(OC)c(Nc2ncc(-c3cccc(-c4ccccc4F)c3)o2)c1 | 111% | 98.4% (inactive) | 88% (inactive) | 0.785 | -0.07 (inactive) | -0.851 (inactive) | 3.5 | 0.511 (inactive) | 0.0015 (inactive) | 2.02 (active) | -0.444
CCc1ccc(Oc2nccc(-c3c(-c4ccc(F)cc4)ncn3C3CCNCC3)n2)cc1 | 78.5% | 140% (inactive) | 104% (inactive) | 0.41 | 0.125 (inactive) | -0.495 (inactive) | 4.5 | 0.0563 (inactive) | -0.0095 (inactive) | -0.158 (inactive) | -0.111
